# From the supplement of paper PMC8728848
# Shown is part of a subset that was picked to be rich in the strongest signals.
# B1: DrGal9 (Danio rerio) (protein)
# chain: MAFYQQPPYYNPRIPFSGPIQGGLQDGKSIIISGRVLPGANRFHVNLQCGSHSEANVALHFNPRYEDTDYVVNNSYLNRTWGSEERKYESPFAQGQTFTLQILVAQDKYKISTNGRHFMDYKHRIPFTQVDTVAVEGMVEVNSVAFQNPAGFIPPQAGYAPQYAVPPGCGFPAFPSAPNYTIPHKTVMNGGLHPGKNIVINGVVNPNAKSIIFNLCYRSGIAFHYNPRFDENVVVRNTNQMEKWGAEERFGGLPFHKGQPFQVTISCNPQHYNVFVNGKQEHTYKHRYTKLNDIDILEICGDLQLTSVQA
# Tests used:
# Assay in all cases: glycan array binding signal (z-score within array); higher = stronger binding
# Settings in all cases: glycan notation: IUPAC condensed, linker removed
# [1] = target: Fuc(a1-2)Gal(b1-3)GlcNAc(b1-3)[Neu5Ac(a2-6)Gal(b1-4)GlcNAc(b1-6)]Gal(b1-4)Glc
# In short: (§1)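 Glycan array binding is given as a within-array Z-score, which can be read as non-binding when negative. The arrays, 3228 of them, came from the Consortium for Functional Glycomics database and were retained only where the protein sequence was available. Z-scores were averaged across arrays of the same protein sequence at different concentrations or buffers and across linkers.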
# [2] = target: Fuc(a1-2)Gal(b1-4)GlcNAc(b1-3)Gal(b1-4)GlcNAc(b1-2)Man(a1-3)[Fuc(a1-2)Gal(b1-4)GlcNAc(b1-3)Gal(b1-4)GlcNAc(b1-2)Man(a1-6)]Man(b1-4)GlcNAc(b1-4)GlcNAc
# In short: as §1
# [3] = target: Fuc(a1-2)Gal(b1-4)GlcNAc(b1-3)GalNAc
# In short: as §1
# [4] = target: Fuc(a1-2)Gal6S(b1-3)GlcNAc
# In short: as §1
# [5] = target: Fuc(a1-2)[Gal(a1-3)]Gal(b1-4)GlcNAc
# In short: as §1
# [6] = target: Fuc(a1-2)[Gal(a1-3)]Gal(b1-4)GlcNAc(b1-2)Man(a1-3)[Fuc(a1-2)[Gal(a1-3)]Gal(b1-4)GlcNAc(b1-2)Man(a1-6)]Man(b1-4)GlcNAc(b1-4)GlcNAc
# In short: as §1
# [7] = target: Fuc(a1-2)[GalNAc(a1-3)]Gal(b1-4)GlcNAc
# In short: as §1
# [8] = target: Fuc(a1-2)[GalNAc(a1-3)]Gal(b1-4)GlcNAc(b1-2)Man(a1-3)[Fuc(a1-2)[GalNAc(a1-3)]Gal(b1-4)GlcNAc(b1-2)Man(a1-6)]Man(b1-4)GlcNAc(b1-4)GlcNAc
# In short: as §1
# [9] = target: Fuc(a1-2)[GalNAc(a1-3)]Gal(b1-4)[Fuc(a1-3)]GlcNAc
# In short: as §1
# [10] = target: Fuc(a1-2)[GalNAc(a1-3)]Gal(b1-4)[Fuc(a1-3)]GlcNAc(b1-3)GalNAc
# In short: as §1
# [11] = target: Fuc(a1-3)[Gal(b1-4)]GlcNAc(b1-2)Man(a1-3)[Fuc(a1-3)[Gal(b1-4)]GlcNAc(b1-2)Man(a1-6)]Man(b1-4)GlcNAc(b1-4)GlcNAc
# In short: as §1
# Gal(a1-3)Gal = target: Gal(a1-3)Gal
# In short: as §1
# Gal(a1-4)Gal(b1-4)Glc = target: Gal(a1-4)Gal(b1-4)Glc
# In short: as §1
# Gal(b1-3)GalNAc = target: Gal(b1-3)GalNAc
# In short: as §1
# [12] = target: Gal(b1-3)GalNAc(b1-4)Gal(b1-4)Glc
# In short: as §1
# [13] = target: Gal(b1-3)GlcNAc(b1-3)Gal(b1-4)GlcNAc
# In short: as §1
# [14] = target: Gal(b1-3)GlcNAc(b1-3)Gal(b1-4)GlcNAc(b1-6)[Gal(b1-3)GlcNAc(b1-3)]Gal(b1-4)Glc
# In short: as §1
# [15] = target: Gal(b1-4)GlcNAc(b1-3)Gal(b1-4)GlcNAc(b1-2)Man(a1-3)[Gal(b1-4)GlcNAc(b1-3)Gal(b1-4)GlcNAc(b1-2)Man(a1-6)]Man(b1-4)GlcNAc(b1-4)[Fuc(a1-6)]GlcNAc
# In short: as §1
# [16] = target: Gal(b1-4)GlcNAc(b1-3)Gal(b1-4)GlcNAc(b1-2)[Gal(b1-4)GlcNAc(b1-3)Gal(b1-4)GlcNAc(b1-6)]Man(a1-6)[Gal(b1-4)GlcNAc(b1-3)Gal(b1-4)GlcNAc(b1-2)Man(a1-3)]Man(b1-4)GlcNAc(b1-4)GlcNAc
# In short: as §1
# [17] = target: Gal(b1-4)GlcNAc(b1-3)Gal(b1-4)GlcNAc(b1-3)Gal(b1-4)GlcNAc(b1-2)Man(a1-3)[Gal(b1-4)GlcNAc(b1-3)Gal(b1-4)GlcNAc(b1-3)Gal(b1-4)GlcNAc(b1-2)Man(a1-6)]Man(b1-4)GlcNAc(b1-4)[Fuc(a1-6)]GlcNAc
# In short: as §1
# [18] = target: Gal(b1-4)GlcNAc(b1-3)Gal(b1-4)GlcNAc(b1-3)Gal(b1-4)GlcNAc(b1-2)[Gal(b1-4)GlcNAc(b1-3)Gal(b1-4)GlcNAc(b1-3)Gal(b1-4)GlcNAc(b1-6)]Man(a1-6)[Gal(b1-4)GlcNAc(b1-3)Gal(b1-4)GlcNAc(b1-3)Gal(b1-4)GlcNAc(b1-2)Man(a1-3)]Man(b1-4)GlcNAc(b1-4)[Fuc(a1-6)]GlcNAc
# In short: as §1
# [19] = target: Gal(b1-4)GlcNAc(b1-3)Gal(b1-4)GlcNAc(b1-3)Gal(b1-4)GlcNAc(b1-3)Gal(b1-4)GlcNAc(b1-2)Man(a1-3)[Gal(b1-4)GlcNAc(b1-3)Gal(b1-4)GlcNAc(b1-3)Gal(b1-4)GlcNAc(b1-3)Gal(b1-4)GlcNAc(b1-2)Man(a1-6)]Man(b1-4)GlcNAc(b1-4)GlcNAc
# In short: as §1
# [20] = target: Gal(b1-4)GlcNAc(b1-3)Gal(b1-4)GlcNAc(b1-3)Gal(b1-4)GlcNAc(b1-3)Gal(b1-4)GlcNAc(b1-2)Man(a1-3)[Gal(b1-4)GlcNAc(b1-3)Gal(b1-4)GlcNAc(b1-3)Gal(b1-4)GlcNAc(b1-3)Gal(b1-4)GlcNAc(b1-2)Man(a1-6)]Man(b1-4)GlcNAc(b1-4)[Fuc(a1-6)]GlcNAc
# In short: as §1
# [21] = target: Gal(b1-4)GlcNAc(b1-3)Gal(b1-4)GlcNAc(b1-3)Gal(b1-4)GlcNAc(b1-3)Gal(b1-4)GlcNAc(b1-2)[Gal(b1-4)GlcNAc(b1-3)Gal(b1-4)GlcNAc(b1-3)Gal(b1-4)GlcNAc(b1-3)Gal(b1-4)GlcNAc(b1-6)]Man(a1-6)[Gal(b1-4)GlcNAc(b1-3)Gal(b1-4)GlcNAc(b1-3)Gal(b1-4)GlcNAc(b1-3)Gal(b1-4)GlcNAc(b1-2)Man(a1-3)]Man(b1-4)GlcNAc(b1-4)[Fuc(a1-6)]GlcNAc
# In short: as §1
# [22] = target: Gal(b1-4)GlcNAc(b1-3)Gal(b1-4)GlcNAc(b1-3)Gal(b1-4)GlcNAc(b1-3)Gal(b1-4)GlcNAc(b1-3)Gal(b1-4)GlcNAc(b1-2)Man(a1-3)[Gal(b1-4)GlcNAc(b1-3)Gal(b1-4)GlcNAc(b1-3)Gal(b1-4)GlcNAc(b1-3)Gal(b1-4)GlcNAc(b1-3)Gal(b1-4)GlcNAc(b1-2)Man(a1-6)]Man(b1-4)GlcNAc(b1-4)GlcNAc
# In short: as §1
# [23] = target: Gal(b1-4)GlcNAc(b1-3)Gal(b1-4)GlcNAc(b1-3)Gal(b1-4)GlcNAc(b1-3)Gal(b1-4)GlcNAc(b1-3)Gal(b1-4)GlcNAc(b1-2)[Gal(b1-4)GlcNAc(b1-3)Gal(b1-4)GlcNAc(b1-3)Gal(b1-4)GlcNAc(b1-3)Gal(b1-4)GlcNAc(b1-3)Gal(b1-4)GlcNAc(b1-6)]Man(a1-6)[Gal(b1-4)GlcNAc(b1-3)Gal(b1-4)GlcNAc(b1-3)Gal(b1-4)GlcNAc(b1-3)Gal(b1-4)GlcNAc(b1-3)Gal(b1-4)GlcNAc(b1-2)Man(a1-3)]Man(b1-4)GlcNAc(b1-4)[Fuc(a1-6)]GlcNAc
# In short: as §1
# [24] = target: Gal(b1-4)GlcNAc(b1-3)Gal(b1-4)GlcNAc(b1-6)[Gal(b1-3)]GalNAc
# In short: as §1
# [25] = target: Gal(b1-4)GlcNAc(b1-6)[Gal(b1-4)GlcNAc(b1-3)]GalNAc
# In short: as §1
# GalNAc(a1-3)Gal = target: GalNAc(a1-3)Gal
# In short: as §1
# [26] = target: GlcNAc(a1-6)Gal(b1-4)GlcNAc
# In short: as §1
binder,measurement,setting,value
B1,glycan array binding signal (z-score),[1],-0.123
same,glycan array binding signal (z-score),[2],3.83
same,glycan array binding signal (z-score),[3],-0.32
same,glycan array binding signal (z-score),[4],-0.391
same,glycan array binding signal (z-score),[5],0.599
same,glycan array binding signal (z-score),[6],3.36
same,glycan array binding signal (z-score),[7],-0.391
same,glycan array binding signal (z-score),[8],-0.329
same,glycan array binding signal (z-score),[9],-0.36
same,glycan array binding signal (z-score),[10],-0.336
same,glycan array binding signal (z-score),[11],-0.409
same,glycan array binding signal (z-score),Gal(a1-3)Gal,-0.376
same,glycan array binding signal (z-score),Gal(a1-4)Gal(b1-4)Glc,-0.356
same,glycan array binding signal (z-score),Gal(b1-3)GalNAc,-0.351
same,glycan array binding signal (z-score),[12],-0.117
same,glycan array binding signal (z-score),[13],-0.053
same,glycan array binding signal (z-score),[14],1.3
same,glycan array binding signal (z-score),[15],5.22
same,glycan array binding signal (z-score),[16],0.373
same,glycan array binding signal (z-score),[17],4.02
same,glycan array binding signal (z-score),[18],4.33
same,glycan array binding signal (z-score),[19],3.48
same,glycan array binding signal (z-score),[20],3.44
same,glycan array binding signal (z-score),[21],3.19
same,glycan array binding signal (z-score),[22],3.05
same,glycan array binding signal (z-score),[23],3.6
same,glycan array binding signal (z-score),[24],0.054
same,glycan array binding signal (z-score),[25],-0.007
same,glycan array binding signal (z-score),GalNAc(a1-3)Gal,-0.402
same,glycan array binding signal (z-score),[26],-0.386
